Measurements as given in PubChem BioAssay AID1159580 (chemical genetic matrix, 2015).
Several values for one entry are separate records, joined by “and”; a condition that tells them apart may be missing. Equal entries are not always repeated. The whole screen tested about 5,500 compounds, of which about 2,000 (36%) were called active. Roughly 18% stayed inconclusive and do not appear here. Rule as the data show it: active = normalized growth mostly below about 0.91 (no sharp cut-off); inconclusive = no clear call, values can overlap the other calls; inactive = mostly above about 0.92. This is one part of the list.

Assay: chemical genetic growth profiling, strain panel (AID 1159580);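 also: tested at 20 µM; growth read once vehicle control cultures reached saturation at 30 °C; 1 = growth at the plate median or of vehicle wells; lower values mean less growth of the strain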
Conditions: S. cerevisiae deletion strains, growth OD

Measured: normalized growth

CCCSc1ccc2nc(NC(=O)OC)[nH]c2c1
active: locus YBR021W, strain FUR4, hits give low values 1.2 [resistant] | locus YCL029C, strain bik1, hits give low values 0.82 | locus YDR195W, strain ref2 1.15 [resistant] | locus YEL003W, strain gim4, hits give low values 0.446 | locus YGR078C, strain PAC10, hits give low values 0.11
inactive: locus YAL013W, strain DEP1, hits give low values 0.995 | locus YAL021C, strain ccr4, hits give low values 1.01 | locus YAL026C, strain drs2, hits give low values 1.01 | locus YAL030W, strain snc1, hits give low values 1 | locus YBL061C, strain skt5, hits give low values 1.01 | locus YBR009C, strain hhf1, hits give low values 1.01 | locus YBR023C, strain chs3, hits give low values 1.01 | locus YBR171W, strain sec66, hits give low values 1.02 | locus YBR229C, strain ROT2, hits give low values 0.992 | locus YBR231C, strain swc5, hits give low values 0.922 | locus YBR279W, strain paf1, hits give low values 1.01 | locus YCL011C, strain gbp2, hits give low values 1.01 | locus YCL016C, strain dcc1, hits give low values 1.01 | locus YCL061C, strain MRC1, hits give low values 1.01 | locus YCL069W, strain vba3, hits give low values 1.01 | locus YCR088W, strain abp1, hits give low values 1.01 | locus YDL005C, strain med2, hits give low values 1.03 | locus YDL035C, strain GPR1, hits give low values 0.99 | locus YDL040C, strain nat1, hits give low values 1.01 | locus YDL074C, strain BRE1, hits give low values 0.866 | locus YDL101C, strain DUN1, hits give low values 0.993 | locus YDL134C, strain PPH21, hits give low values 1.01 | locus YDL185W, strain tfp1, hits give low values 0.93 | locus YDL192W, strain arf1, hits give low values 0.971 | locus YDR001C, strain nth1, hits give low values 1.01 | locus YDR069C, strain doa4, hits give low values 0.998 | locus YDR101C, strain arx1, hits give low values 0.961 | locus YDR137W, strain rgp1, hits give low values 0.862 | locus YDR150W, strain NUM1, hits give low values 0.977 | locus YDR159W, strain sac3, hits give low values 1.04 | locus YDR162C, strain NBP2, hits give low values 0.993 | locus YDR297W, strain sur2, hits give low values 1.01 | locus YDR318W, strain mcm21, hits give low values 0.956 | locus YDR334W, strain swr1, hits give low values 0.962 | locus YDR335W, strain msn5, hits give low values 1.02 | locus YDR388W, hits give low values 0.969 | locus YDR392W, strain spt3, hits give low values 0.967 | locus YDR502C, strain sam2, hits give low values 0.966 | locus YEL037C, strain rad23, hits give low values 1 | locus YEL061C, strain CIN8 (second series), hits give low values 1.01 | locus YEL061C, strain CIN8, hits give low values 0.997 | locus YER015W, strain faa2, hits give low values 1 | locus YER016W, strain bim1, hits give low values 1.01 | locus YER110C, hits give low values 0.976 | locus YER111C, strain swi4, hits give low values 1.02 | locus YER155C, strain BEM2 (second series), hits give low values 0.999 | locus YER155C, strain BEM2, hits give low values 0.991 | locus YER167W, strain BCK2, hits give low values 0.988 | locus YFR010W, strain ubp6, hits give low values 1.02 | locus YGL078C, strain dbp3, hits give low values 0.955 | locus YGL086W, strain mad1, hits give low values 0.974 | locus YGL167C, strain pmr1, hits give low values 1.02 | locus YGL173C, strain kem1, hits give low values 1.02 | locus YGL227W, strain vid30, hits give low values 1 | locus YGL240W, strain doc1, hits give low values 1.01 | locus YGL248W, strain PDE1, hits give low values 0.996 | locus YGL253W, strain hxk2, hits give low values 1.01 | locus YGR135W, strain pre9, hits give low values 0.944 | locus YGR229C, strain SMI1, hits give low values 0.968 | locus YGR252W, strain gcn5, hits give low values 1.16 | locus YHR013C, strain ard1, hits give low values 1.01 | locus YHR027C, strain rpn1, hits give low values 1.01 | locus YHR030C, strain SLT2, hits give low values 0.99 and 0.897 | locus YHR079C, strain IRE1 (second series), hits give low values 0.942 | locus YHR079C, strain IRE1, hits give low values 0.933 | locus YHR094C, strain hxt1, hits give low values 0.965 | locus YHR129C, strain ARP1, hits give low values 0.983 | locus YHR142W, strain chs7, hits give low values 1.01 | locus YHR200W, strain rpn10, hits give low values 0.951 | locus YIL066C, strain RNR3, hits give low values 0.98 | locus YIL073C, strain SPO22, hits give low values 0.894 | locus YIL125W, strain kgd1, hits give low values 0.98 | locus YIR030C, strain dcg1, hits give low values 0.983 | locus YJL092W, strain hpr5, hits give low values 1 | locus YJL095W, strain BCK1 (second series), hits give low values 1.01 | locus YJL095W, strain BCK1, hits give low values 0.95 and 0.922 | locus YJL115W, strain asf1, hits give low values 1.02 | locus YJL129C, strain trk1, hits give low values 1.01 | locus YJL134W, strain LCB3, hits give low values 0.992 | locus YJL154C, strain vps35, hits give low values 1 | locus YJL164C, strain tpk1, hits give low values 1.01 | locus YJL166W, strain qcr8, hits give low values 1 | locus YJL168C, strain set2, hits give low values 0.969 | locus YJL187C, strain SWE1 (second series), hits give low values 0.963 | locus YJL187C, strain SWE1, hits give low values 1 | locus YJR043C, strain POL32, hits give low values 0.967 | locus YJR066W, strain TOR1, hits give low values 0.909
